These results are taken from ChEMBL document CHEMBL1961873, “Compounds: GSK PKIS; Assays: Nanosyn kinase panel” (2012).

The test system of test [1] is Proto-oncogene tyrosine-protein kinase receptor Ret (Homo sapiens), P07949 [Y791F]. The note with it: at 1 µM.
Test [2] deals with Macrophage-stimulating protein receptor (Homo sapiens) (UniProt Q04912). To be noted: at 0.1 µM.
The target is the same in test [3]. The note with it: at 1 µM.
Test [4] concerns the target Proto-oncogene tyrosine-protein kinase ROS (Homo sapiens) (UniProt P08922). The note with it: at 0.1 µM.
Test [5] shares this target. The note with it: at 1 µM.
Test [6] concerns the target Proto-oncogene tyrosine-protein kinase Src (Homo sapiens) (UniProt P12931). The note with it: at 0.1 µM.
The target is the same in test [7]. The note with it: at 1 µM.
The target in test [8] is Tyrosine-protein kinase Srms (Homo sapiens) (UniProt Q9H3Y6). The note with it: at 0.1 µM.
Test [9] has the same target. To be noted: at 1 µM.
Test [10] addresses Tyrosine-protein kinase SYK (Homo sapiens) (UniProt P43405). To be noted: at 0.1 µM.

Molecules are shown by their SMILES.

Macrophage-stimulating protein receptor (Homo sapiens), sequence (Q04912 25-304 limits assumed): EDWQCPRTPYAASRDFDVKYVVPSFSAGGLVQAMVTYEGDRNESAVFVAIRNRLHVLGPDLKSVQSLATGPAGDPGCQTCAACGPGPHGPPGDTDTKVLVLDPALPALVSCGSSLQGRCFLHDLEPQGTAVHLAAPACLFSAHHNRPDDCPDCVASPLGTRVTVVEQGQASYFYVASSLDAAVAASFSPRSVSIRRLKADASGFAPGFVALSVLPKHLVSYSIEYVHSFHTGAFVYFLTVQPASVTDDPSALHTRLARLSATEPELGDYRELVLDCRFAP
Macrophage-stimulating protein receptor (Homo sapiens), sequence (Q04912 310-1400 limits assumed): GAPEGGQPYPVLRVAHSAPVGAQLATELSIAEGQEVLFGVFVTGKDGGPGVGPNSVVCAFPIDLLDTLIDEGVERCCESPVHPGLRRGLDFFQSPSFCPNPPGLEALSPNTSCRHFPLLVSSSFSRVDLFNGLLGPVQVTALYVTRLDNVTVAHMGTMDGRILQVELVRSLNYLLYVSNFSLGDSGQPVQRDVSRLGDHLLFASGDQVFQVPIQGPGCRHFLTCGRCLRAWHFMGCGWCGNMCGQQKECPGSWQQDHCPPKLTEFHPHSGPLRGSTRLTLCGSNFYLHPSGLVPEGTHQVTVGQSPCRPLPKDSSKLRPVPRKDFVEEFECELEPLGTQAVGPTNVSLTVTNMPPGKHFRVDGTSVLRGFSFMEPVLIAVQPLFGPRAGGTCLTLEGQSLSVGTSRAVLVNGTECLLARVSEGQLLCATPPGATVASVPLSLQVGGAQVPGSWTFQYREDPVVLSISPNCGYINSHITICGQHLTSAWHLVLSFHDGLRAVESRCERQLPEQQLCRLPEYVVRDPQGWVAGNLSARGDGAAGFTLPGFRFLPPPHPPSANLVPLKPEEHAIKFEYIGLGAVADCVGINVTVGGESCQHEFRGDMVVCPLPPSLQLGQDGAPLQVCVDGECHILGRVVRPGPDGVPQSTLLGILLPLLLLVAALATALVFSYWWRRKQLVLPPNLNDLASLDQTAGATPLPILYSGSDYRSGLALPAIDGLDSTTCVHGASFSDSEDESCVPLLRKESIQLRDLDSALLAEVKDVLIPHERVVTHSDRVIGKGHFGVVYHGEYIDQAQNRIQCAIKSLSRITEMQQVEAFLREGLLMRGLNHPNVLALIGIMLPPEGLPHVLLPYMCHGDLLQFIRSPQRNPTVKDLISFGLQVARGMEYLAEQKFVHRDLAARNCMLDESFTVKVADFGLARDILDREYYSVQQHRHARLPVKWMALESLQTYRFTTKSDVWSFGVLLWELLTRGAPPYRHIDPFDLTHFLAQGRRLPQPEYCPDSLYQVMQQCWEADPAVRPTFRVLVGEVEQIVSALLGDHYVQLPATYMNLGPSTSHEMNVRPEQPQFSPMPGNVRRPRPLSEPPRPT
Proto-oncogene tyrosine-protein kinase ROS (Homo sapiens), sequence (P08922 whole entry): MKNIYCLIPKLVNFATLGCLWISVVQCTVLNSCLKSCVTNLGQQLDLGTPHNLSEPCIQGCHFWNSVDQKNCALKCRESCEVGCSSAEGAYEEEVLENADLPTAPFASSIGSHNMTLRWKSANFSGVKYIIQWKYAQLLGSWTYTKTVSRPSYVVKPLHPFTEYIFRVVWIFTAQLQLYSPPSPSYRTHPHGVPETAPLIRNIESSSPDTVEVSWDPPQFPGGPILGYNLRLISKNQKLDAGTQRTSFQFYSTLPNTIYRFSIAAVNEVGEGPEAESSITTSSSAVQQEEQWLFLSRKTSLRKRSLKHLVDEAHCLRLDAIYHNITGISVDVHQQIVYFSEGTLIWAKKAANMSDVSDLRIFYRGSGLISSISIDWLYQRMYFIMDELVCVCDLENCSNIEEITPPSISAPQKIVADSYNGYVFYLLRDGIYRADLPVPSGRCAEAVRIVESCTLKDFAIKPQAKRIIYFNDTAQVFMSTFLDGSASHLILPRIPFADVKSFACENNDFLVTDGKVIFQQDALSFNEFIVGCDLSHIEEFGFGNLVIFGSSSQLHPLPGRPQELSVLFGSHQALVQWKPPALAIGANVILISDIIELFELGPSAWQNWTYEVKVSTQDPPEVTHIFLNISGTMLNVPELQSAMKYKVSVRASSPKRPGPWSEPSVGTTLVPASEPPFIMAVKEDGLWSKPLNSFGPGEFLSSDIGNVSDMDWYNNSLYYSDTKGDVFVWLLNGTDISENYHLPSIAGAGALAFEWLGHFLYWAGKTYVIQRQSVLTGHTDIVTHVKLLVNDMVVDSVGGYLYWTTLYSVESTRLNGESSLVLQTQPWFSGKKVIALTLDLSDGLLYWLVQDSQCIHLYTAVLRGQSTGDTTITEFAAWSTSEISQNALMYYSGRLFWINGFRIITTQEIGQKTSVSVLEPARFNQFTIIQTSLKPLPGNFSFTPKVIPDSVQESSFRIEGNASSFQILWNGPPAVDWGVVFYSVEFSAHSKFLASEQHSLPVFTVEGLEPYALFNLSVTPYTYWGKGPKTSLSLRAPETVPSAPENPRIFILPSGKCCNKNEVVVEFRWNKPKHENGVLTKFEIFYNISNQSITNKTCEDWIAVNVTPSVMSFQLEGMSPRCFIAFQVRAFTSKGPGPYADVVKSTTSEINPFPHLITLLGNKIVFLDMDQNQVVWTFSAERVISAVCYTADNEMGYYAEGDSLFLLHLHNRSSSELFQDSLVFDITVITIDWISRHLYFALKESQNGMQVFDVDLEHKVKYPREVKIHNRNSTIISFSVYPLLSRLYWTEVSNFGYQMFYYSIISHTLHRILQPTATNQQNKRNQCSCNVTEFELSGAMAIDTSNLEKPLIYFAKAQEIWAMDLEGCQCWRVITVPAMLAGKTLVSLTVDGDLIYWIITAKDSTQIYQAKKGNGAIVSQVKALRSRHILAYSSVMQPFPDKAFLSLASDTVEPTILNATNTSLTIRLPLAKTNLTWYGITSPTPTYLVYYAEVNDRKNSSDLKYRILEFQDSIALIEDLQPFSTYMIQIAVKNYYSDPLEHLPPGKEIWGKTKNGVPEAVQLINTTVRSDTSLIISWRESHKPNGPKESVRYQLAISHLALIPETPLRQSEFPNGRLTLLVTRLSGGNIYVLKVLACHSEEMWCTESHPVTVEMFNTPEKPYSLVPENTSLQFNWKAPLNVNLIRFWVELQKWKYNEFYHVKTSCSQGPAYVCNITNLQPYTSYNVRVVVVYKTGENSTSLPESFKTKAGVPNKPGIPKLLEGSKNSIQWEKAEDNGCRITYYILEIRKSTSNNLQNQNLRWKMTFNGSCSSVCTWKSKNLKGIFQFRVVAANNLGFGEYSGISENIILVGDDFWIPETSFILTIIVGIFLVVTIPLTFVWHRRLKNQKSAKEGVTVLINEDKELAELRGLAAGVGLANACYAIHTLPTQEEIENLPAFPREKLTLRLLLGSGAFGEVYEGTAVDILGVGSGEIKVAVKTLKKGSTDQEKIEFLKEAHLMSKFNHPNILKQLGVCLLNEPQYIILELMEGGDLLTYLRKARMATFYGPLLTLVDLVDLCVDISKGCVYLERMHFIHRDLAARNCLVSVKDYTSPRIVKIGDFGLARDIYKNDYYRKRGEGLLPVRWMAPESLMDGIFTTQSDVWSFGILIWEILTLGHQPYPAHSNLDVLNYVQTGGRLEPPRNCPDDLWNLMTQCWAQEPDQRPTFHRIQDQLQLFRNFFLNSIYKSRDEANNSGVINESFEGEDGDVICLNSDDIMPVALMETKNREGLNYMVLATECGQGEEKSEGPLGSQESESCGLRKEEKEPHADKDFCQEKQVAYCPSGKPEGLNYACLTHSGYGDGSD
Proto-oncogene tyrosine-protein kinase Src (Homo sapiens), sequence (P12931 2-536 limits assumed): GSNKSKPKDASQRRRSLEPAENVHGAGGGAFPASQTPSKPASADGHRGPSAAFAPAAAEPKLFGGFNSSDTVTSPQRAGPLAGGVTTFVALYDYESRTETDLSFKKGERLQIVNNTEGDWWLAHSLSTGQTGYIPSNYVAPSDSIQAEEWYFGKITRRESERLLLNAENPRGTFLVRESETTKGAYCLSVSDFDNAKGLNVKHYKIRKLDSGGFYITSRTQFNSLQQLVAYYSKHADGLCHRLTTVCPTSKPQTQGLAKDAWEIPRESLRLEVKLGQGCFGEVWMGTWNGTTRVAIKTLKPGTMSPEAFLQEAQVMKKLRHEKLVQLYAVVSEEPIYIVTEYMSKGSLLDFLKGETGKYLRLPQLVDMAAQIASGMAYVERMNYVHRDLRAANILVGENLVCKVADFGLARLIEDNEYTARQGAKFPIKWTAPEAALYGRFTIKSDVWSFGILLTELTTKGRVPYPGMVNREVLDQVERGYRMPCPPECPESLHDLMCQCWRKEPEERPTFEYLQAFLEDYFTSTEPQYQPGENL
Tyrosine-protein kinase Srms (Homo sapiens), sequence (Q9H3Y6 whole entry): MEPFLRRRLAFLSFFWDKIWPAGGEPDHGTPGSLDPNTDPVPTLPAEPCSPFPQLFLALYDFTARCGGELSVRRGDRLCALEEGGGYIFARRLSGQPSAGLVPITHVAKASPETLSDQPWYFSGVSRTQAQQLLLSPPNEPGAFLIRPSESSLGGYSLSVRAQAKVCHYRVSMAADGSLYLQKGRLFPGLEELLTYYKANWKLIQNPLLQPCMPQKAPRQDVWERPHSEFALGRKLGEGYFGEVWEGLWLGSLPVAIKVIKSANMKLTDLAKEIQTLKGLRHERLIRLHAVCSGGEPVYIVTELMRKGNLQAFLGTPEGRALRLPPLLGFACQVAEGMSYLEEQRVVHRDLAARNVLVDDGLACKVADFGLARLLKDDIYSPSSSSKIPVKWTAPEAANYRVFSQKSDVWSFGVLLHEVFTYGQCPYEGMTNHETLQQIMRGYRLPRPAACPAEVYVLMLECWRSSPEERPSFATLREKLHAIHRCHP

For `COc1cc(C=NNc2ncnc3c2cnn3Cc2ccccc2)ccc1O`, the inhibition is 28.4% in test [1]; -1.32% in [2]; 12.5% in test [3]; 2.7% in [4]; 16.4% in test [5]; 31.2% in [6]. Besides, the inhibition in test [7] is 76.5%; in test [8] it was -0.22%; in test [9], 4.66%; in test [10] it was 4.57%.
On to `Fc1ccc(-c2ncn(C3CCNCC3)c2-c2ccnc(Oc3ccccc3)n2)cc1`, for which the inhibition in test [1] is 4.13%; in test [3] it was -0.69%; in [4] it was 2.25%; in test [5] it was 4.83%; in test [6], 1.52%; in test [7], 2.45%. The results for the inhibition in test [8], in test [9] and in test [10] were -0.96%, -0.16% and 2.45%, respectively.
With `CCn1c(-c2nonc2N)nc2c(C#CC(C)(C)O)ncc(OC[C@@H]3CCCN3)c21`, the inhibition in test [1] is 28.5%; in [2], 1.97%; in test [3] it was -2.78%; in test [4], -0.22%; in test [5], 0.45%; in [6], -0.2%. Also, the inhibition was -2.58% in test [7], 1.63% in test [8], 0.87% in test [9] and -0.6% in [10].
Take `NS(=O)(=O)c1ccc(-c2ccc3c(NC(=O)C4CC4)n[nH]c3c2)cc1`: the inhibition in test [1] was 5.85%; in test [2], 5.07%; in test [3] it was 8.99%; in test [4], 1.18%; in [5] it was 2.15%; in test [6] it was 1.32%. The inhibition in test [7] is 4.59%; in [8] it was -2.44%; in test [9] it was -0.4%; in [10], -0.58%.
`Nc1nonc1-c1nc2cnccc2n1C1CCCCC1`: the inhibition in test [1] is 13.2%; in [2], 13.1%; in test [3], -1.49%; in [4] it was 5.33%; in [5] it was 35.9%; in test [6] it was 1.24%. Besides, the inhibition in test [7] is -1.17%; in [8], 1.53%; in test [9], 2.59%; in test [10] it was 3.45%.
In the case of `COc1cccc(-n2ncc3c(N/N=C/c4ccncc4)ncnc32)c1`, the inhibition stood at 65.9% in [1]; 12.4% in test [2]; 60.9% in test [3]; 10.2% in [4]; 76% in [5]; 49.1% in test [6]. The inhibition is 87.3% in test [7], 1.22% in test [8], 14.3% in test [9] and -2.07% in test [10].
Regarding `CCn1c(-c2nonc2N)nc2c(C#CC(C)(C)O)ncc(OCC3CCNCC3)c21`, the inhibition is 33.5% in test [1]; 0.01% in test [2]; 7.68% in test [3]; 3.89% in test [4]; 5.45% in [5]; -0.03% in test [6]. Besides, the inhibition worked out at 8.65% in [7], 0.75% in test [8], 1.57% in test [9] and 0.62% in test [10].
In the case of `COc1cccc(COc2cc(-n3cnc4ccccc43)sc2C(N)=O)c1`, the inhibition in test [1] was 11.6%; in test [2] it was -1.15%; in test [3] it was 1.23%; in [4], 1.62%; in [5] it was 3.74%; in [6], -0.77%. The inhibition was -2.52% in [7], -2.46% in test [8], -1.46% in [9] and -0.33% in test [10].
In the case of `NS(=O)(=O)c1ccc(N/C=C2\C(=O)Nc3ccc4ncsc4c32)cc1`, the inhibition in [1] worked out at 69%; in [2], 7.83%; in test [3] it was 39.2%; in test [4], 6.11%; in test [5], 17%; in test [6], 12.2%. For the same molecule, the inhibition in test [7] is 42.9%; in test [8], -3.95%; in [9], -1.72%; in test [10] it was -2.47%.
For the molecule `COc1cc2c(cc1Nc1nc(Nc3ccsc3C(N)=O)c3cc[nH]c3n1)N(C(=O)CN(C)C)CCC2`, the inhibition in test [1] was 7.35%; in test [2], 2.97%; in test [3] it was 11.5%; in [4] it was 82.1%; in [5] it was 82.1%; in test [6] it was 8.11%. The inhibition in test [7] came out at 6.64%; in test [8] it was 5.79%; in [9], 3.93%; in test [10], 10.9%.
On to `NC(=O)c1sc(-n2cnc3cc(C(F)(F)F)ccc32)cc1OCc1ccccc1Br`, for which the inhibition in test [1] is 7.07%; in test [2], 0.35%; in test [3], -1.59%; in [4], 4.23%; in test [5] it was 5.52%; in test [6] it was 3.37%. The inhibition in test [7] is 2.02%; in test [8], 0.27%; in test [9], 0.76%; in test [10], 0.79%.
For `CCn1c(-c2nonc2N)nc2c(C#CCN)ncc(OCCCN)c21`, the inhibition is 15.8% in test [1]; -2.05% in test [2]; -3.31% in test [3]; 3.3% in [4]; 4.46% in test [5]; -2.04% in test [6]. The inhibition in test [7] is -4.29%; in test [8] it was 1.1%; in test [9], 1.96%; in test [10] it was 8.99%.
For the molecule `CCn1c(-c2nonc2N)nc2c(C#CC(C)(C)O)nc(O[C@@H](CN)c3ccccc3)cc21`, the inhibition worked out at 80.3% in test [1]; 1.9% in test [2]; 3.42% in [3]; 2.61% in test [4]; 11.1% in test [5]; 2.84% in [6]. The inhibition turned out to be 20.9% in test [7], 4.6% in [8], 0.15% in [9] and 1.9% in test [10].
Regarding `Cc1cc(-c2ccco2)cc(C)c1/C=C/c1cncc(-c2nn[nH]n2)c1`, the inhibition is 2.75% in [1]; 1.68% in test [2]; -0.11% in [3]; 2.71% in [4]; 3.62% in test [5]; 2.38% in test [6]. In addition, the inhibition turned out to be 2.91% in [7], 0.76% in [8], 3.61% in test [9] and 0.05% in [10].

What is called inhibition is the relative decrease from the control value, in per cent.
